Results taken from PubChem BioAssay (Tox21).
Results filed as inconclusive are left out. Where a call stands in place of a potency, no number is given. Unmarked numbers belong to inactive results. Calls of active or inactive are those of the source. The call rests on the fitted dose curve; in most records, active means well fitted inhibition curve with a large enough effect in the repeat runs; inconclusive means weak or mixed curves, or effect the other way; inactive means no such curve, though single readings can be large or run the other way.

The compounds below were run against Nuclear receptor subfamily 1 group I member 3 (Homo sapiens) (UniProt Q14994) (assay: qHTS assay to identify small molecule antagonists of the constitutive androstane receptor (CAR) signaling pathway (AID 1224838;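 further: HepG2 cells stably expressing hCAR with CYP2B6 luciferase reporter stimulated by CITCO; nearly all actives have a fitted effect of over 40% in size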)). Details: HepG2-CYP2B6-hCAR luciferase, CITCO-stimulated, 24 h; series mostly up to 92.4 µM.
Nuclear receptor subfamily 1 group I member 3 (Homo sapiens), sequence (Q14994 whole entry, looked up): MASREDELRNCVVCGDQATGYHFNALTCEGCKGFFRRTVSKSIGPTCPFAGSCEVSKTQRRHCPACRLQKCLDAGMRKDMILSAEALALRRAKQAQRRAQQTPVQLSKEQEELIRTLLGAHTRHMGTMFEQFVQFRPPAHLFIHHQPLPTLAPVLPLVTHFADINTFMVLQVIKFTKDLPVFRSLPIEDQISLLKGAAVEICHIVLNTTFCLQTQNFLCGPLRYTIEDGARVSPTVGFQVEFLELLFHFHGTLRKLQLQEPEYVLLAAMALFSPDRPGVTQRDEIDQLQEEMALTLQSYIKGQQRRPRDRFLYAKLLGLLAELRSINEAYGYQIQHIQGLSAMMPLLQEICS
Description: U.S. Tox21 Program National Center for Advancing Translational Sciences [NCATS] NIH Chemical Genomics Center [NCGC] U.S. Environmental Protection Agency [EPA] National Institutes of Environmental Health Sciences [NIEHS] National Toxicology Program [NTP] U.S. Food and Drug Administration [FDA] Tox21 Assay Overview: The constitutive androstane receptor (CAR) is a nuclear receptor which regulates multiple drug metabolizing enzymes (DMEs) and transporters. Activating CAR will generally increase the transcription and subsequent translation of CYP2B6 and CYP3A4. These two DMEs represent about 50% of the drug metabolizing potential in the body. When CAR is deactivated, the metabolizing potential in the body will decrease, subsequently increasing the toxicity in the body or lowering the therapeutic potential of a pro-drug. Recently, there have also been studies performed indicating CARs role in energy metabolism and cancer therapy. Therefore, inhibiting CARs activity could have a potential effect on diabetes and cancer. Identifying environmental toxins and compounds which modulate CAR, through the use of the Tox21 10K compound collection, will be an important step in determining the toxicity and potential therapeutic effects these factors will have on the human body.
Tox21 Assay Protocol Summary: A double-stable (hCAR and CYP2B6-2.2kb) transfected cell line, derived from human hepatoma (HepG2) cells, was utilized for the duration of the quantitative high-throughput screens. The HepG2-CYP2B6-hCAR cells suspended in DMEM culture medium supplemented with 10% FBS, 5 ug/mL blasticidin, 0.5 mg/mL geneticin, 100 U/mL penicillin and 100 ug/mL streptomycin were dispensed at 2500 cells/4 uL/well in 1536-well white solid bottom plates using a Multidrop Combi. After the assay plates were incubated at 37 C/5% CO2 for 4 hrs, 23 nL of compounds at 15 concentrations (from 5-48 columns) or positive control (from 1 to 4 columns) were transferred to the assay plates using a Pintool station. One uL of CITCO, was added using a Flying Reagent Dispenser to generate a final concentration of 50 nM CITCO inside each well. After a 24 hr incubation period at 37 C/5% CO2, four uL of ONE-Glo reagent was added into the assay plates using a Flying Reagent Dispenser. After a 30 min incubation period at room temperature, the luminescence intensity in the assay plates was measured using a ViewLux plate reader.

Row | SMILES | Potency | activity, negative = inhibition
1 | NCCc1cnc[nH]1 | inactive | –
2 | COC(=O)CCSCCC(=O)OC | inactive | –
3 | O=C1CCCCCCCCCCCN1 | inactive | –
4 | OCCCC1CCCCC1 | inactive | –
5 | Nc1ccccc1S(=O)(=O)O | inactive | –
6 | Cc1c(NC(C)C)c(=O)n(-c2ccccc2)n1C | inactive | –
7 | NC(=O)c1cn(Cc2c(F)cccc2F)nn1 | inactive | –
8 | CCC=O | inactive | –
9 | O=c1cc(CO)occ1O | inactive | –
10 | COc1ccccc1OCC(O)CN1CCN(CC(=O)Nc2c(C)cccc2C)CC1 (stereo not given) | inactive | –
11 | NS(=O)(=O)c1cc(C(=O)NN2C[C@H]3[C@H]4CCC(C4)[C@H]3C2)ccc1Cl | inactive | –
12 | C=CCOCC(CC)(CO)COCC=C | inactive | –
13 | O=C(CCCN1CCC(O)(c2cccc(C(F)(F)F)c2)CC1)c1ccc(F)cc1 | inactive | –
14 | Nc1nc2c(ncn2COC(CO)CO)c(=O)[nH]1 | inactive | –
15 | CC/C=C\CC/C=C/CO | inactive | –
16 | C/C=C(\C)C#N | inactive | –
17 | N=C(N)c1ccc(OCCCOc2ccc(C(=N)N)cc2)cc1 | inactive | –
18 | O=C(O)CNC(=O)c1ccc([N+](=O)[O-])cc1 | inactive | –
19 | CN1CCCC1 | inactive | –
20 | COc1nc(N)nc2c1ncn2[C@@H]1O[C@H](CO)[C@@H](O)[C@@H]1O | inactive | –

Row | SMILES | Potency | activity, negative = inhibition
21 | CCOC(C)(C)C | inactive | –
22 | CC/C=C\CCOC(C)=O | inactive | –
23 | O=C(c1ccccc1)C1CCCCC1 | inactive | –
24 | CC(C)c1cc2c(cc1S(=O)(=O)O)[C@@]1(C)CCC[C@@](C)(C(=O)O)[C@@H]1CC2 | inactive | –
25 | N=C(N)c1ccccc1 | inactive | –
26 | Brc1c(NC2=NCCN2)ccc2nccnc12 | inactive | –
27 | COc1ccc2c(c1)CCCC2=O | inactive | –
28 | CCC(C)C1CCCCC1=O (stereo not given) | inactive | –
29 | OC1CCCCC1c1ccccc1 (stereo not given) | inactive | –
30 | CCc1nccnc1CC | – | -16.5% [at 19 µM]
31 | N[C@H](C(=O)O)c1ccc(O)cc1 | – | -5.61% [at 19 µM]
32 | CO[Si](CCCOCC1CO1)(OC)OC (stereo not given) | inactive | –
33 | N[C@H]1CN(c2c(F)cc3c(=O)c(C(=O)O)cn(C4C[C@H]4F)c3c2Cl)CC12CC2 (stereo not given in full) | inactive | –
34 | C[C@H]1C[C@@H](O)CC(C)(C)C1 | inactive | –
35 | NC(CSCC(=O)O)C(=O)O (stereo not given) | inactive | –
36 | NC(=O)Nc1ccccc1 | inactive | –
37 | Cn1cc(S(C)=O)c(=O)c2ccc(F)cc21 (stereo not given) | inactive | –
38 | CCOC(=O)CCC(C)=O | inactive | –
39 | CCO[Si](CCC1CCC2OC2C1)(OCC)OCC (stereo not given) | inactive | –
40 | CC(=O)N(CC(O)CO)c1c(I)c(C(=O)NCCO)c(I)c(C(=O)NCC(O)CO)c1I (stereo not given) | inactive | –
